Where “and” joins values, the source holds several entries; their conditions need not be identical. Equal entries are not always repeated. Inconclusive results are not listed. Calls of active or inactive are those of the source. Unless noted, the call rests on the fitted dose curve; in most records, active means well fitted curve in the direction sought with a large enough effect in the repeat runs; inconclusive means weak or mixed curves; inactive means no such curve, though single readings can be large; an effect the other way counts as inactive or inconclusive.
Tests used:
[1] = qHTS assay to identify small molecule agonists of the hypoxia (HIF-1) signaling pathway - cell viability counter screen (AID 1224844; calls by dose curve; further: nearly all actives have a fitted effect of over 50% in size; further: potency means the concentration at half of the fitted maximal effect)
Procedure, shortened: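 HRE-bla ME-180 cells, 2,000/well in 0.5% dialyzed FBS medium, treated 17 h at 37C with compounds. Viability read in the same wells as the bla reporter, by CellTiter-Glo luminescence after 30 min at room temperature.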

[2] = qHTS assay to identify small molecule agonists of H2AX - cell viability counter screen (AID 1224847; calls by dose curve; further: nearly all actives have a fitted effect of over 30% in size; further: potency means the concentration at half of the fitted maximal effect)
Procedure, shortened: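 Cytotoxicity counter screen in wild-type CHO-K1 cells: a 3 hr compound treatment at 37C across 15 concentrations, followed by CellTiter-Glo luminescence to gauge viable cells.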

[3] = A CellTox Green Cytotoxicity Assay to monitor cytotoxicity in HEK293 cells - 0 hour (AID 1224869); further: nearly all actives have a fitted effect of over 50% in size
Procedure, shortened: (§1)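 HEK293 cells, 600/well, were preincubated 5 hours and then exposed to compounds at 37 C for up to 40 hours. A cell-impermeant cyanine dye staining dead-cell DNA was read by fluorescence at 0, 8, 16, 24, 32 and 40 h time points.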

[4] = qHTS RealTime-Glo MT Cell Viability Assay in HepG2 cells - 40 hour (AID 1224870); further: nearly all actives have a fitted effect of over 50% in size; further: potency means the concentration at half of the fitted maximal effect
Procedure, shortened: (§2)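 Real-time viability: cells seeded at 600 per well together with NanoLuc and cell-permeant prosubstrate, compounds added after 5 h incubation. Luminescence tracked at 0, 8, 16, 24, 32 and 40 h of exposure.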

[5] = A CellTox Green Cytotoxicity Assay to monitor cytotoxicity in HEK293 cells - 40 hour (AID 1224871); further: nearly all actives have a fitted effect of over 45% in size; further: potency means the concentration at half of the fitted maximal effect
Procedure, shortened: as §1

[6] = qHTS RealTime-Glo MT Cell Viability Assay in HEK293 cells - 16 hour (AID 1224872); further: nearly all actives have a fitted effect of over 50% in size; further: potency means the concentration at half of the fitted maximal effect
Procedure, shortened: (§3)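 Homogeneous bioluminescent viability format in HEK293 cells (600 cells/well). Following 5 h at 37 C/5% CO2, 23 nL compound was pintooled; the signal was measured repeatedly during 40 h incubation.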

[7] = qHTS RealTime-Glo MT Cell Viability Assay in HepG2 cells - 8 hour (AID 1224873); further: nearly all actives have a fitted effect of over 55% in size; further: potency means the concentration at half of the fitted maximal effect
Procedure, shortened: as §2

[8] = A CellTox Green Cytotoxicity Assay to monitor cytotoxicity in HEK293 cells - 24 hour (AID 1224875); further: nearly all actives have a fitted effect of over 45% in size; further: potency means the concentration at half of the fitted maximal effect
Procedure, shortened: as §1

[9] = A CellTox Green Cytotoxicity Assay to monitor cytotoxicity in HepG2 cells - 16 hour (AID 1224876); further: nearly all actives have a fitted effect of over 45% in size; further: potency means the concentration at half of the fitted maximal effect
Procedure, shortened: (§4)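 HepG2 cells, 600/well, preincubated 5 h with CellTox Green dye, then exposed to Tox21 compounds in DMSO at 37 C for up to 40 h. Dead-cell DNA fluorescence read at the indicated time point.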

[10] = A CellTox Green Cytotoxicity Assay to monitor cytotoxicity in HepG2 cells - 24 hour (AID 1224878); further: nearly all actives have a fitted effect of over 45% in size; further: potency means the concentration at half of the fitted maximal effect
Procedure, shortened: as §4

[11] = A CellTox Green Cytotoxicity Assay to monitor cytotoxicity in HepG2 cells - 40 hour (AID 1224879); further: nearly all actives have a fitted effect of over 40% in size; further: potency means the concentration at half of the fitted maximal effect
Procedure, shortened: as §4

[12] = qHTS RealTime-Glo MT Cell Viability Assay in HEK293 cells - 0 hour (AID 1224880)
Procedure, shortened: (§5)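 600 cells/well were plated with the nonlytic NanoLuc/prosubstrate reagent, pre-incubated 5 h, then given 23 nL of compound in DMSO. Incubation at 37 C for 40 h, with luminescence from viable-cell-reduced substrate read repeatedly from 0 h.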

[13] = qHTS RealTime-Glo MT Cell Viability Assay in HepG2 cells - 24 hour (AID 1224867); further: nearly all actives have a fitted effect of over 50% in size; further: potency means the concentration at half of the fitted maximal effect
Procedure, shortened: (§6)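 Cell number in HepG2 cultures estimated from NanoLuc luminescence generated by metabolic reduction of a prosubstrate by living cells. The homogeneous, nonlytic format allowed repeated reads at 0, 8, 16, 24, 32 and 40 h of compound exposure.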

[14] = qHTS RealTime-Glo MT Cell Viability Assay in HEK293 cells - 32 hour (AID 1224868); further: nearly all actives have a fitted effect of over 50% in size; further: potency means the concentration at half of the fitted maximal effect
Procedure, shortened: as §3

[15] = qHTS RealTime-Glo MT Cell Viability Assay in HEK293 cells - 40 hour (AID 1224874); details: RealTime-Glo luminescence; max response: hits give low values; further: nearly all actives have a fitted effect of over 50% in size; further: potency means the concentration at half of the fitted maximal effect
Procedure, shortened: as §5

[16] = qHTS RealTime-Glo MT Cell Viability Assay in HepG2 cells - 32 hour (AID 1224877); further: nearly all actives have a fitted effect of over 55% in size; further: potency means the concentration at half of the fitted maximal effect
Procedure, shortened: as §6

[17] = qHTS assay to identify small molecule agonists of H2AX (AID 1224845; active means well fitted activation curve with a large enough effect in the signal ratio in the repeat runs, not every such curve was filed as active; the % refers to the signal ratio)
Procedure, shortened: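 Phospho-H2AX Ser139 measured by HTRF (ex 320 nm; em 665 and 620 nm) after 24 hr antibody incubation. Compounds, 15 concentrations, 0.76% DMSO, were applied to CHO-K1 cells for 3hr at 37C before lysis.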

[18] = qHTS assay to identify small molecule agonists of the hypoxia (HIF-1) signaling pathway (AID 1224846; active means well fitted activation curve with a large enough effect in the signal ratio in the repeat runs, not every such curve was filed as active; the % refers to the signal ratio)
Procedure, shortened: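 HRE-bla ME-180 beta-lactamase reporter cells in medium with 0.5% dialyzed FBS, pre-incubated 5 h then exposed to compounds 17 h at 37C, 5% CO2; reporter induction read with CCF4-AM FRET substrate.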

[19] = qHTS assay to identify small molecule agonists of the estrogen related receptor (ERR) signaling pathway from Tox21 library (AID 1224849; calls by dose curve; further: nearly all actives have a fitted effect of over 15% in size); details: ERR reporter cell line, ONE-Glo luciferase, 18 h; at 92.4 µM (top of the series) unless noted
Procedure, shortened: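 ERR reporter cells (NTP line) pre-incubated 6 hours at 37 C, then exposed to compounds for 18 hours at 37 C. ONE-Glo luciferase luminescence was read after 30 minutes at room temperature.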
On the % scale 0 is the no-effect control and ±100 the full control effect.

[C-]1=CC=CC1.[Cl][Zr+2][Cl].c1cc[cH-]c1
inactive: Potency [1] | Potency [2] | Potency [3] | Potency [4] | Potency [5] | Potency [6] | Potency [7] | Potency [8] | Potency [9] | Potency [10] | Potency [11] | Potency [12]

CCC(C)c1cccc(C(C)CC)c1O (stereo unspecified)
inactive: Potency [1] | Potency [13] | Potency [14] | Potency [3] | Potency [4] | Potency [6] | Potency [7] | max response [15] -7.36% | Potency [16] | Potency [12]
active: Potency [2] 35.7 µM | Potency [5] 27.5 µM | Potency [8] 38.9 µM | Potency [9] 17.4 µM | Potency [10] 19.5 µM | Potency [11] 19.5 µM

Cc1cccc(Cc2cnc[nH]2)c1C
inactive: Potency [1] | Potency [2] | Potency [13] | Potency [14] | Potency [3] | Potency [4] | Potency [5] | Potency [6] | Potency [7] | max response [15] -0.68% | Potency [8] | Potency [16]

CC[C@H](C)[C@H]1O[C@]2(C=C[C@@H]1C)C[C@@H]1C[C@@H](C/C=C(\C)[C@@H](O[C@H]3C[C@H](OC)[C@@H](O[C@H]4C[C@H](OC)[C@@H](NC)[C@H](C)O4)[C@H](C)O3)[C@@H](C)/C=C/C=C3\CO[C@@H]4[C@H](O)C(C)=C[C@@H](C(=O)O1)[C@]34O)O2
inactive: Potency [3] | Potency [12]
active: Potency [1] 21.9 µM | Potency [13] 9.77 µM | Potency [14] 4.9 µM | Potency [4] 9.77 µM | Potency [5] 11 µM | Potency [6] 6.92 µM | Potency [7] 15.5 µM | Potency [15] 4.36 µM | Potency [8] 13.8 µM | Potency [9] 15.5 µM | Potency [16] 9.77 µM | Potency [11] 9.77 µM

Oc1cccc(Cl)c1Cl
inactive: Potency [17] | Potency [18] | Potency [2] | activity change, positive = activation [19] -30.2% | Potency [13] | Potency [3] | Potency [4] | Potency [5] | Potency [7] | Potency [8] | Potency [9] | Potency [16] | Potency [10] | Potency [11] | Potency [12]

Oc1ccc([C@H]2CNCc3c2ccc(O)c3O)cc1O
inactive: Potency [1] | Potency [2] | activity change, positive = activation [19] -4.81% [at 42.5 µM] | Potency [14] | Potency [3] | Potency [4] | max response [15] -21.9% | Potency [16] | Potency [12]
active: Potency [8] 26.8 µM | Potency [9] 23.9 µM | Potency [11] 26.8 µM

CCCCCCCc1ccc(O)cc1
inactive: Potency [3] | Potency [4] | Potency [16] | Potency [12]
active: Potency [2] 50.5 µM | Potency [14] 19.5 µM | Potency [5] 43.6 µM | Potency [6] 11 µM | Potency [15] 21.9 µM | Potency [8] 43.6 µM | Potency [9] 21.9 µM | Potency [10] 21.9 µM | Potency [11] 21.9 µM

CC(=O)[O-].CC(=O)[O-].O.O.[Zn+2]
inactive: Potency [17] | Potency [13] | Potency [14] | Potency [3] | Potency [4] | Potency [5] | Potency [6] | Potency [7] | max response [15] -2.4% | Potency [8] | Potency [9] | Potency [16] | Potency [10] | Potency [11] | Potency [12]

CCCCCCC[CH2][Sn]([Cl])([Cl])[CH2]CCCCCCC
inactive: Potency [2] | activity change, positive = activation [19] -59.9% | Potency [13] | Potency [14] | Potency [3] | Potency [4] | Potency [5] | Potency [6] | Potency [7] | max response [15] -19.1% | Potency [8] | Potency [9] | Potency [16] | Potency [10] | Potency [11] | Potency [12]

CO/N=C(\C(=O)OC)c1ccccc1CO/N=C(\C)c1cccc(C(F)(F)F)c1
inactive: Potency [17] | Potency [13] | Potency [3] | Potency [4] | Potency [7] | Potency [8] | Potency [16] | Potency [10] | Potency [11] | Potency [12]
active: Potency [2] 2.01 µM | Potency [14] 12.3 µM | Potency [5] 6.92 µM | Potency [15] 6.16 µM

Clc1ccc(C(Cl)(Cl)Cl)cc1Cl
inactive: Potency [3] | Potency [12]
active: Potency [1] 24 µM | Potency [14] 33.9 µM | Potency [5] 33.9 µM | Potency [6] 33.9 µM | Potency [8] 33.9 µM | Potency [9] 47.9 µM | Potency [10] 47.9 µM | Potency [11] 47.9 µM

CC(C)N(C(=O)CCl)c1ccccc1
active: Potency [15] 49 µM and 38.9 µM | Potency [11] 43.6 µM
inactive: activity change, positive = activation [19] -77.7% and -74.7% | Potency [3] | Potency [5] | Potency [8] | Potency [9] | Potency [10] | Potency [12]

O=S(=O)(NS(=O)(=O)C(F)(F)F)C(F)(F)F
inactive: Potency [17] | Potency [13] | Potency [3] | Potency [4] | Potency [7] | Potency [8] | Potency [16] | Potency [12]
active: Potency [2] 56.5 µM | Potency [14] 1.94 µM | Potency [15] 1.94 µM | Potency [10] 48.9 µM | Potency [11] 48.9 µM
